Reference: PubChem BioAssay (NCATS)
Results filed as inconclusive are left out. Activity calls are given as the source filed them. Unless noted, calls follow the shape of the dose curve; as a rule, active = well fitted curve in either direction with a large enough effect (not every such curve was filed as active); inconclusive = small, poorly fitted or top-dose-only effect, or another doubt; inactive = flat fitted curve, though single readings scatter.

Legend:
[1] = AP1 Signaling Pathway (AID 357); conditions: ME-180 AP-1-bla reporter, EGF-induced, beta-lactamase ratio, 5 h; at 17.2 µM (top of the series) unless noted;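 also: ME-180 reporter cells stimulated with EGF at its EC50 level; % is scaled to controls: 0 for no effect and ±100 for the full control effect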
Method in brief: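 In this screen, ME-180 cells in Opti-MEM with 0.5% dialyzed FBS received EC50 EGF and compound titrations for 5 h. AP-1 reporter beta-lactamase was detected via CCF4 ratio, giving AC50 for positive and negative modulators.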

[2] = Stat Signaling Pathway (AID 446); conditions: ME-180 SIE beta-lactamase reporter, IL-6 stimulated, 5 h; at 17.2 µM (top of the series) unless noted;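 also: ME-180 cervical cancer cells given 40 pM IL-6 alongside compound; SIE-controlled beta-lactamase reporter measured as 460/530 nm FRET emission ratio; % is scaled to controls: 0 for no effect and ±100 for the full control effect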
Method in brief: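 Reporter line: ME-180 cervical carcinoma, SIE-beta-lactamase. Treatment: compound with 40 pM IL-6, 5 hrs, 37 C, in low-serum OPTI-MEM with 10 mM HEPES pH 7.3. Detection: 460/530 nm fluorescence.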

[3] = biological target: Glucocorticoid receptor (Homo sapiens) (UniProt P04150); experiment: GR-GFP Redistribution (AID 450;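 active = compounds whose dose series gives a full or clear partial fitted curve of increased nuclear translocation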; also: potency is read from the fitted curve at half-maximal effect)
Glucocorticoid receptor (Homo sapiens), sequence (P04150 whole entry, looked up, the tested form may be a part): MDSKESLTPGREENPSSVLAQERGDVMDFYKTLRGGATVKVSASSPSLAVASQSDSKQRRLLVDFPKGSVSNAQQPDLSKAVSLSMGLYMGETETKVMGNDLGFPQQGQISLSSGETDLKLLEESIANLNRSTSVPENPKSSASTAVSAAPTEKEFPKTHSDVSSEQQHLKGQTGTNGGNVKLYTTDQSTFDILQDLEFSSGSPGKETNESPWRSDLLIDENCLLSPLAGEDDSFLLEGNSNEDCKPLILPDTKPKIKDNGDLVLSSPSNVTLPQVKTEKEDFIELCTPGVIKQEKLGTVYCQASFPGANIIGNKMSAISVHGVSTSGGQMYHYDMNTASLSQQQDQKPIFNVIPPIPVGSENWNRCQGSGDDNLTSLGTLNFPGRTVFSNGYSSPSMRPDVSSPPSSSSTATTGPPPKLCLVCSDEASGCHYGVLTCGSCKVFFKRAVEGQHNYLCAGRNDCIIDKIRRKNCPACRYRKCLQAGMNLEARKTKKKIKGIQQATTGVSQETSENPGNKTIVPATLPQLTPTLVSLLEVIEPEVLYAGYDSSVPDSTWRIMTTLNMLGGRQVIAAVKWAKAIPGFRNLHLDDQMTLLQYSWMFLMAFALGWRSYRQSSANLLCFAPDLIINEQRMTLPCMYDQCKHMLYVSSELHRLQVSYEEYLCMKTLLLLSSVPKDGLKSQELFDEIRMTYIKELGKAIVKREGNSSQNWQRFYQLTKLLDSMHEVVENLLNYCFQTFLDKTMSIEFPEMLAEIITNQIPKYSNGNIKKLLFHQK

[4] = biological target: Tumor susceptibility gene 101 protein (Homo sapiens) (UniProt Q99816); experiment: qHTS Assay for Iinhibitors of HIV-1 Budding by Blocking the Interaction of PTAP/TSG101: Hit Validation (AID 651600; active = well fitted curve in the direction sought with a large enough effect; an effect the other way counts as inactive or inconclusive; also: potency is read from the fitted curve at half-maximal effect; nearly all actives have a fitted effect of over 70% in size)
Tumor susceptibility gene 101 protein (Homo sapiens), sequence (Q99816 whole entry, looked up, the tested form may be a part): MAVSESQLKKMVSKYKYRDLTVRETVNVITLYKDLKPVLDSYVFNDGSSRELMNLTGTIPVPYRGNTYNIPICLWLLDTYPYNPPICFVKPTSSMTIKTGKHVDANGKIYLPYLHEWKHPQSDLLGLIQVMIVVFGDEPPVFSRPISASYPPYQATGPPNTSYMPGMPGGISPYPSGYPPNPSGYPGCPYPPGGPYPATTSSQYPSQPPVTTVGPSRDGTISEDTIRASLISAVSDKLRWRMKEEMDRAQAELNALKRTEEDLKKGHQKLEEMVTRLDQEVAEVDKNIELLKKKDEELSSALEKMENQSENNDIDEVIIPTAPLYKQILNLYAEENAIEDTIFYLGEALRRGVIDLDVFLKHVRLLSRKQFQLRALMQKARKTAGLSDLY
Method in brief: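 FITC-PTAP peptide (50 nM final) binding to Tsg101 binding domain (10 uM final) was measured by polarization after 20 min at r.t. with compounds, in 10 mM HEPES pH 7.5 buffer with 0.15 M NaCl and 0.01% Tween 20.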

[5] = qHTS Assay for Identification of Small Molecule Agonists for Hypoxia Response Element Signaling Pathway (AID 914; active = well fitted activation curve with a large enough effect in the signal ratio, with a control signal flat, not every such curve was filed as active; the % refers to the signal ratio; also: potency is read from the fitted curve at half-maximal effect; as to activation: % of control where 0% means no effect); conditions: ME-180 (cervical carcinoma) HRE-bla reporter, beta-lactamase ratio, CoCl2, 17 h; activation: stronger effect = higher value
Method in brief: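 HRE-bla ME-180 cells, overnight plating in Opti-MEM with 0.5% dialyzed FBS; cpd titration + EC50 CoCl2, 17 h, 37 degrees Celsius; CCF4 2.5 h RT; 460/530 nm ratio; AC50.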

[6] = biological target: Glucocorticoid receptor (Homo sapiens) (UniProt P04150); experiment: GR-EFC Redistribution (AID 451; calls by dose curve; also: potency is read from the fitted curve at half-maximal effect); conditions: CHO-K1 GR-EFC translocation, beta-gal luminescence, 2 h
Method in brief: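 Translocation of GR-ED fusion to nuclear EA restores b-gal, read by luminescence after 1 h room-temperature detection. Engineered CHO-K1 biosensor cells, 1,000/well, exposed 2 h at 37 C to titrations up to 46 uM final.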

[7] = biological target: Mitogen-activated protein kinase 10 (Mus musculus) (UniProt Q61831); experiment: JNK3 AlphaScreen Assay (AID 530);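 also: kinase came from lysate of stimulated human HepG2 cells; signal reports phosphorylation of biotinylated GST-cJun 1-79 at Ser73 with 10 µM ATP; % is scaled to controls: 0 for no effect and ±100 for the full control effect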
Method in brief: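 Compound titrations were preincubated 15 minutes at room temperature with substrate, antibody and pre-activated JNK3-containing HepG2 lysate. Reactions were started with 10 uM ATP and stopped with EDTA-containing bead buffer for AlphaScreen detection.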

[8] = biological target: 3',5'-cyclic-AMP phosphodiesterase 4B (Homo sapiens) (UniProt Q07343); experiment: qHTS Assay for Inhibitors of PDE-IV (AID 607; active = well fitted activation curve with a large enough effect in the main read-out, with a control signal flat, not every such curve was filed as active; also: % of control where 0% means no effect)
3',5'-cyclic-AMP phosphodiesterase 4B (Homo sapiens), sequence (Q07343 whole entry, looked up): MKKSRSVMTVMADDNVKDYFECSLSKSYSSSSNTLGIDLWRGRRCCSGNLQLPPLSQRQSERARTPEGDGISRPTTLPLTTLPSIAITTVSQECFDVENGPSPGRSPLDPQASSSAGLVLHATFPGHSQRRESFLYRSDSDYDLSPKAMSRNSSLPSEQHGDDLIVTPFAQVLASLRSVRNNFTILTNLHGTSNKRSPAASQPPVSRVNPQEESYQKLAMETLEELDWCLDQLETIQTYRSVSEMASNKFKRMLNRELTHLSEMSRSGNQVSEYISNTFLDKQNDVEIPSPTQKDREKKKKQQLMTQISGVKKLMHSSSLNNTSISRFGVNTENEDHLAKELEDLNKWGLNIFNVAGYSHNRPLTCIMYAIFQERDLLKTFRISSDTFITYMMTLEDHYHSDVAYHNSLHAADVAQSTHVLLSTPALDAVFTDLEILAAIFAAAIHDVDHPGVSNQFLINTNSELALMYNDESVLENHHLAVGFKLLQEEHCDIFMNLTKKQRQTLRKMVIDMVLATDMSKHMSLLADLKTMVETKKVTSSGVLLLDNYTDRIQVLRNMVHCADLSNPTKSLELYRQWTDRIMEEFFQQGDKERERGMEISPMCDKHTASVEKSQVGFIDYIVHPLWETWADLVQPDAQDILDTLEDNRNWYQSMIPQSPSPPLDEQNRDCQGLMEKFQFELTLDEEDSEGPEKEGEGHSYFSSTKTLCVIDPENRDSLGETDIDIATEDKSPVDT
Method in brief: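 Cell-based read-out of cAMP via a modified cyclic nucleotide-gated channel and membrane potential dye (535/590 nm) in HEK293 cells expressing PDE4 endogenously. Compounds tested up to 22.9 uM final; 100 uM RO 20-1724 reference.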

[9] = biological target: Guanine nucleotide-binding protein G(i) subunit alpha-1 (Homo sapiens) (UniProt P63096); experiment: qHTS Assay for Inhibitors of RGS12 GoLoco Motif Activity (Green Fluorophore) (AID 879; active = well fitted curve in the direction sought with a large enough effect; an effect the other way counts as inactive or inconclusive;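 also: 0% = labeled peptide with Gαi1 and full inhibition = labeled peptide alone without protein; negative values mean loss of peptide binding seen as reduced polarization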)
Guanine nucleotide-binding protein G(i) subunit alpha-1 (Homo sapiens), sequence (P63096 whole entry, looked up): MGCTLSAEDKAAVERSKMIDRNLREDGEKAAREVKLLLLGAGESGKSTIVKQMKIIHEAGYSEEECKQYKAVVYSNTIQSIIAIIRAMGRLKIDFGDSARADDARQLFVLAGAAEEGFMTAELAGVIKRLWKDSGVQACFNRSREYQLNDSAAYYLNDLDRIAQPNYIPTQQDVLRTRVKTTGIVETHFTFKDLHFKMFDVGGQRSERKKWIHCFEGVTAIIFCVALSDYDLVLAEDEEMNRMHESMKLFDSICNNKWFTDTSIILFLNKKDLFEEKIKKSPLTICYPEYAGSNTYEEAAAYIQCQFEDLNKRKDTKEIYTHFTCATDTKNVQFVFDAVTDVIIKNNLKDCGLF
Method in brief: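 Fluorescence polarization assay: 50 nM Gαi1 with 10 nM FITC-labeled RGS12 GoLoco peptide in 10 mM Tris pH 7.5, 150 mM NaCl, 0.1 mM GDP, 0.05% NP40, 10 min at room temperature with compound.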

[10] = qHTS Assay for Identification of Small Molecule Antagonists for NFkB Signaling Pathway (AID 895; active = well fitted inhibition curve with a large enough effect in the signal ratio, with a control signal flat, not every such curve was filed as active; the % refers to the signal ratio; also: % is scaled to controls: 0 for no effect and ±100 for the full control effect)
Method in brief: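 Beta-lactamase reporter read-out (460 and 530 nm emission ratio, 405 nm excitation, 2 hrs substrate loading RT) after 5 hr stimulation with 10 pM TNF alpha in compound-treated NFkB-bla ME-180 cells in low-serum medium.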

[11] = qHTS Assay for Identification of Small Molecule Agonists for Thrombopoietin (TPO) Signaling Pathway (AID 917; active = well fitted curve in the direction sought with a large enough effect; an effect the other way counts as inactive or inconclusive; also: % is scaled to controls: 0 for no effect and ±100 for the full control effect)
Method in brief: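 Reporter: GpIIb promoter–luciferase in murine Ba/F3 expressing human TPO receptor. Pre-starved of IL-3 overnight; compounds with 26 pM TPO, 24 hrs, 37 C/5% CO2; luminescence read.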

[12] = biological target: Pyruvate kinase (Leishmania mexicana) (UniProt Q27686); experiment: qHTS Validation Assay for Inhibitors of Leishmania Mexicana Pyruvate Kinase (AID 945; active = well fitted curve in the direction sought with a large enough effect; an effect the other way counts as inactive or inconclusive;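 also: 0% = DMSO only neutral control wells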)
Method in brief: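 Luminescent ATP detection (PKLight) after a 1 h room-temperature reaction of 0.2 nM LmPYK E451W mutant with 0.5 mM PEP and 0.1 mM ADP at pH 7.2. Activity is normalized to DMSO-only control wells.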

[13] = biological target: Pyruvate kinase PKM (Homo sapiens) (UniProt P14618); experiment: qHTS Assay for Activators of Human Muscle Pyruvate Kinase (AID 954; active = well fitted curve in the direction sought with a large enough effect, not every such curve was filed as active;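 also: 0% = uninhibited enzyme and -100% = no enzyme or full thiadiazolimine inhibition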)
Pyruvate kinase PKM (Homo sapiens), sequence (P14618 whole entry, looked up): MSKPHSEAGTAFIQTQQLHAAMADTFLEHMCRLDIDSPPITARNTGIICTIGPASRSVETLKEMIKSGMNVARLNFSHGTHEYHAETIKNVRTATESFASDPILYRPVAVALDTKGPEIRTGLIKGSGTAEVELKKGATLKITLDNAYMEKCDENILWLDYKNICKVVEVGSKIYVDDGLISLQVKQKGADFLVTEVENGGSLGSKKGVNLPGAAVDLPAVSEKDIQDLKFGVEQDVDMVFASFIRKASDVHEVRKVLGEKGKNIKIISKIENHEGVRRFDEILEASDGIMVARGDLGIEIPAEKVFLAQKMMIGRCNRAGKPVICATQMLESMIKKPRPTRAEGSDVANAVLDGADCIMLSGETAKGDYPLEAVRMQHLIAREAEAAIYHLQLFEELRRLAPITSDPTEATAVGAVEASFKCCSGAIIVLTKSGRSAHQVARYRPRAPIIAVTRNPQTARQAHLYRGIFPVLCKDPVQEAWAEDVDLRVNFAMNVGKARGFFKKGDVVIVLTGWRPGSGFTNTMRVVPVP
Method in brief: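 Human PKM2 activity is measured as ATP generation, detected by luciferase-coupled luminescence. The enzyme (0.1 nM) acts on 0.5 mM PEP and 0.1 mM ADP for 1 h at ambient temperature; data are normalized to uninhibited and full-inhibition wells.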

[14] = biological target: Alpha-galactosidase A (Homo sapiens) (UniProt P06280); experiment: Counterscreen for Glucocerebrosidase Inhibitors: qHTS Assay for Human alpha-Galactosidase at pH 4.5 (AID 992; active = well fitted curve in the direction sought with a large enough effect; an effect the other way counts as inactive or inconclusive; also: 0% is about no effect)
Alpha-galactosidase A (Homo sapiens), sequence (P06280 whole entry, looked up): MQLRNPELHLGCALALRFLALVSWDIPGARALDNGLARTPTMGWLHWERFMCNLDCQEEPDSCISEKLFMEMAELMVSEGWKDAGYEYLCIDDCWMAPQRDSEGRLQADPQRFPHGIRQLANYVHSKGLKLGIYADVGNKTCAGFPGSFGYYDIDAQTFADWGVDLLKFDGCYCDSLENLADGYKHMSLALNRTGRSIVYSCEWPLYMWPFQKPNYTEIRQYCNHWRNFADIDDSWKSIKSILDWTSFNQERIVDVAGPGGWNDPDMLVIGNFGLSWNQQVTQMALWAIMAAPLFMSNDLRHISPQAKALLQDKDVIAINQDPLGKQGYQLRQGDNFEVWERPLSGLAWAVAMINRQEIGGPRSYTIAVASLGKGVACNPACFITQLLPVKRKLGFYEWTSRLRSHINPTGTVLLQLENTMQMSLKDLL
Method in brief: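 Quantitative HTS: compounds tested from 0.7 nM up to 77 uM against 2 nM enzyme with 80 uM 4-MU alpha-D-galactopyranoside. The 20 min room-temperature reaction is stopped with 1M NaOH/1M glycine, pH 10.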

[15] = biological target: alpha-glucosidase (Oryza sativa, rice) (UniProt Q653V4); experiment: Counterscreen for Glucocerebrosidase Inhibitors: qHTS Assay for Rice alpha-Glucosidase at pH 5.0 (AID 997; active = well fitted curve in the direction sought with a large enough effect; an effect the other way counts as inactive or inconclusive;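 also: 0% = full activity with enzyme and -100% = basal without enzyme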)
Method in brief: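 Rice alpha-glucosidase (4 nM final) with 400 uM 4-methylumbelliferyl-alpha-D-glucopyranoside in citrate buffer pH 5.0, 20 min at room temperature, stopped at pH 10; fluorescence 365/440 nm, compounds 0.7 nM–77 uM, AC50 from Hill fits.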

[16] = biological target: Cytochrome P450 3A4 (Homo sapiens) (UniProt P08684); experiment: qHTS Assay for Inhibitors and Substrates of Cytochrome P450 3A4 (AID 884; active = well fitted curve in the direction sought with a large enough effect; an effect the other way counts as inactive or inconclusive; also: potency is read from the fitted curve at half-maximal effect; nearly all actives have a fitted effect of over 50% in size)
Cytochrome P450 3A4 (Homo sapiens), sequence (P08684 whole entry, looked up): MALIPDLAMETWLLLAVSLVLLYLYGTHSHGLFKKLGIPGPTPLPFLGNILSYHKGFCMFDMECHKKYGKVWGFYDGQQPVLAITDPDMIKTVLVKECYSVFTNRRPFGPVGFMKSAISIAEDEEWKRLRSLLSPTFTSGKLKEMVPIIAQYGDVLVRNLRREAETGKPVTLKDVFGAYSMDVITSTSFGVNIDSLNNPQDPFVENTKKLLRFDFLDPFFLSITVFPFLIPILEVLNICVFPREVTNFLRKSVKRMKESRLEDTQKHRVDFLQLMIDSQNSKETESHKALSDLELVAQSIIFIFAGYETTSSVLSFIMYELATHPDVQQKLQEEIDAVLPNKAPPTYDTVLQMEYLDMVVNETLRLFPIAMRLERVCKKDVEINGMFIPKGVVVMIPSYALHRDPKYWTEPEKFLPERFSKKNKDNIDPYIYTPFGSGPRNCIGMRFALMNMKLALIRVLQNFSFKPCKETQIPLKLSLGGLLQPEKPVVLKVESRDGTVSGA
Method in brief: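 20 nM human CYP3A4 with 25 uM Luciferin-PPXE (at KM) in 200 mM KPO4, preincubated 10 min with compound; NADPH regeneration started a 60 min RT reaction. Luciferin detected by luminescence, normalized to 57 uM ketoconazole as full inhibition.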

[17] = biological target: Cytochrome P450 3A4 (Homo sapiens) (UniProt P08684); experiment: qHTS Assay for Activators of Cytochrome P450 3A4 (AID 885; active = well fitted curve in the direction sought with a large enough effect; an effect the other way counts as inactive or inconclusive; also: nearly all actives have a fitted effect of over 65% in size)
Method in brief: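 Signal was normalized against complete inhibition by 57 uM ketoconazole. The reaction used 20nM CYP3A4 with 25uM Luciferin-PPXE, 10-min compound preincubation and a 60-min NADPH-supported step at RT.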

[18] = biological target: Cytochrome P450 2C19 (Homo sapiens) (UniProt P33261); experiment: qHTS Assay for Inhibitors and Substrates of Cytochrome P450 2C19 (AID 899; active = well fitted curve in the direction sought with a large enough effect; an effect the other way counts as inactive or inconclusive; also: potency is read from the fitted curve at half-maximal effect; nearly all actives have a fitted effect of over 60% in size)
Cytochrome P450 2C19 (Homo sapiens), sequence (P33261 whole entry, looked up): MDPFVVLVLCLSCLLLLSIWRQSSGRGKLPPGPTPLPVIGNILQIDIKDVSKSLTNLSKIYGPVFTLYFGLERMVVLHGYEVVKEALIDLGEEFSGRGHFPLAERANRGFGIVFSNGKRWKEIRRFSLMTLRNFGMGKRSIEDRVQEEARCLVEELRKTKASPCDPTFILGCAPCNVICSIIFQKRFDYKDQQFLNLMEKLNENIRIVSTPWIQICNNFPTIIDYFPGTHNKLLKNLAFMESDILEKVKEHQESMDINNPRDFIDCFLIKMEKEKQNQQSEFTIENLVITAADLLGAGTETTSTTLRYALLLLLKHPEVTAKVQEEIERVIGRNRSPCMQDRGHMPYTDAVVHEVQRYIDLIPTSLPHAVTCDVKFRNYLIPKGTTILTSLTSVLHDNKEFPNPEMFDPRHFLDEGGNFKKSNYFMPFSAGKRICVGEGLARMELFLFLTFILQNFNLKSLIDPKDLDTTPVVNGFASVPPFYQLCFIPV
Method in brief: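 Luminescence readout of luciferin formed from 10uM Luciferin-H EGE (KM level) by 5 nM CYP2C19 in 50mM KPO4. 60 min NADPH-driven reaction at 37C after 10 min compound preincubation; data scaled to 57uM ketoconazole inhibition.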

[19] = biological target: Ubiquitin carboxyl-terminal hydrolase 1 (Homo sapiens) (UniProt O94782); experiment: Inhibitors of USP1/UAF1: Pilot qHTS (AID 504865; active = well fitted curve in the direction sought with a large enough effect; an effect the other way counts as inactive or inconclusive;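 also: rhodamine fluorescence freed from ubiquitin-rhodamine substrate followed over time; top concentration of the series differs between compounds; % is scaled to controls: 0 for no effect and ±100 for the full control effect; nearly all actives have a fitted effect of over 35% in size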)
Ubiquitin carboxyl-terminal hydrolase 1 (Homo sapiens), sequence (O94782 whole entry, looked up): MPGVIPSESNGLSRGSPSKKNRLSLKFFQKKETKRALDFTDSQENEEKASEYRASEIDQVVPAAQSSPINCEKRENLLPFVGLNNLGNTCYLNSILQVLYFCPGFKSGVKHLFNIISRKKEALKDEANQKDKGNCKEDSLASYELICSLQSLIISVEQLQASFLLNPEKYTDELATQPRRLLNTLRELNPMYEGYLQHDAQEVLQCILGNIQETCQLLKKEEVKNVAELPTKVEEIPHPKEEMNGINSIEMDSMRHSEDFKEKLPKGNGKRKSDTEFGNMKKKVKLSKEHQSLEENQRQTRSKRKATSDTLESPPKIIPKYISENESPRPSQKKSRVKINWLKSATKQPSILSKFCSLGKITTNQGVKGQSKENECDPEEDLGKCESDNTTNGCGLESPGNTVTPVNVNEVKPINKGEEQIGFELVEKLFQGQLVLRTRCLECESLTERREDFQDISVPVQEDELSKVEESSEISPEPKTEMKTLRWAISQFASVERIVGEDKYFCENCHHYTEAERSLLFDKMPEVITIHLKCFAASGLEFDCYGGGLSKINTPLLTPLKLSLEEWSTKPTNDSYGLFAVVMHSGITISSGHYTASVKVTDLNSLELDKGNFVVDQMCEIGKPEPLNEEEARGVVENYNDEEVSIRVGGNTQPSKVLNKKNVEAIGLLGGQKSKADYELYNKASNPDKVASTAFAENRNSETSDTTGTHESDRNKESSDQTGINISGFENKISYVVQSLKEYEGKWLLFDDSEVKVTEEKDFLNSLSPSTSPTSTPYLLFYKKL
Method in brief: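 Deubiquitinase activity followed as kinetic rhodamine fluorescence release from 150 nM Ub-Rho. 1 nM USP1/UAF1 with compound, after 15 min room-temperature preincubation, in HEPES pH 7.8 buffer containing TCEP, EDTA, BSA and Tween-20.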

O=C1c2ccccc2-c2onc3ccc(NCc4ccco4)c1c23
active: Potency [4] 1.63 µM
inactive: activity change, negative = inhibition [1] -13% | activity, negative = inhibition [2] -1.03% | Potency [3] > 20.6 µM

CC1(C)Cc2c(C#N)c(SCC(=O)c3ccccc3)nc(N3CCOCC3)c2CS1
inactive: activity change, negative = inhibition [1] -7.36% | activity, negative = inhibition [2] 0.377% | Potency [3] > 20.6 µM

Cn1c(=O)c2c3c(sc2n2c(SCC(=O)c4ccc(Cl)cc4)nnc12)COC(C)(C)C3
inactive: activity change, negative = inhibition [1] -6.68% | activity, negative = inhibition [2] -0.164% | Potency [3] > 20.6 µM

CNc1oc(-c2ccccc2Cl)nc1C#N
inactive: activity change, negative = inhibition [1] -4.94% | activity, negative = inhibition [2] -0.918% | Potency [3] > 20.6 µM | activation [5] 10.7%

CCCc1cc(=O)oc2c(CN3CCN(C)CC3)c(O)c(Cl)cc12
inactive: activity change, negative = inhibition [1] -0.941% | activity, negative = inhibition [2] -1.37% | Potency [3] > 20.6 µM
active: Potency [5] 5.01 µM

CCCc1cc(=O)oc2c(CN3CCCC3)c(O)c(Cl)cc12
inactive: activity change, negative = inhibition [1] -8.98% | activity, negative = inhibition [2] 0.152% | Potency [3] > 20.6 µM

CC(=O)O[C@@H]1[C@H]([N+]2(C)CCCCC2)C[C@@H]2[C@@H]3CC[C@@H]4C[C@@H](OC(C)=O)[C@H]([N+]5(C)CCCCC5)C[C@@]4(C)[C@H]3CC[C@]21C
inactive: activity change, negative = inhibition [1] 13.6% [at 38 µM] | activity, negative = inhibition [2] 18.1% [at 38 µM] | Potency [3] > 46 µM | Potency [6] > 46 µM | Potency [7] | Potency [8] | outcome [9] | Potency [10] | Potency [11] | Potency [12] | outcome [13] | outcome [14] | outcome [15]

NC(=O)/C(=C\c1ccncc1)c1cccc2ccccc12
inactive: activity change, negative = inhibition [1] -11.2% [at 7.69 µM] | activity, negative = inhibition [2] -3.8% [at 7.69 µM] | Potency [3] > 46 µM | Potency [6] > 9.22 µM | Potency [8] | activity change, positive = activation [17] -72.7% [at 11.4 µM]
active: Potency [16] 3.16 µM | Potency [18] 2.51 µM

CCCCCCCCN[C@@H](C)[C@H](O)c1ccc(SC(C)C)cc1
inactive: activity change, negative = inhibition [1] 0.133% | activity, negative = inhibition [2] 7.39% | Potency [3] > 20.6 µM | Potency [6] > 20.6 µM | Potency [7] | Potency [17] | Potency [19]

COc1cccc(CNc2ccc(Br)cn2)c1O
inactive: activity change, negative = inhibition [1] -25.3% | activity, negative = inhibition [2] -14.6% | Potency [3] > 20.6 µM

CC[C@H](c1ccccc1)c1cc(C(C)(C)C)cc(C(C)(C)C)c1O
inactive: activity change, negative = inhibition [1] 7.36% [at 7.69 µM] | activity, negative = inhibition [2] 3.9% [at 7.69 µM] | Potency [3] > 46 µM | Potency [6] > 9.22 µM | activity change, negative = inhibition [7] 6.57% [at 11.4 µM] | Potency [8] | activity change, positive = activation [17] -33% [at 11.4 µM]

CCc1ccc(-c2cn3nc(C)c(C)nc3n2)cc1
active: Potency [5] 10 µM
inactive: activity change, negative = inhibition [1] 0.521% | activity, negative = inhibition [2] 11.8% | Potency [3] > 20.6 µM

COc1ccc(N/C=C(\C#N)c2nc3ccccc3n2C)c(OC)c1
inactive: activity change, negative = inhibition [1] -21.3% | activity, negative = inhibition [2] -22% | Potency [3] > 20.6 µM

CCOC(=O)CSc1nnc(C)c(=O)[nH]1
inactive: activity change, negative = inhibition [1] 12.3% | activity, negative = inhibition [2] -1.23% | Potency [3] > 20.6 µM | activation [5] -0.909%
